From PubChem BioAssay (NCATS)
Inconclusive results are not listed. The source made the active and inactive calls. Unless noted, calls come from the whole dose curve; as a rule, active = well fitted curve in either direction with a large enough effect (not every such curve was filed as active); inconclusive = small, poorly fitted or top-dose-only effect, or another doubt; inactive = flat fitted curve, though single readings scatter.

Columns and labels:
[1] = molecular target: Lysosomal acid glucosylceramidase (Homo sapiens) (UniProt P04062); assay: Glucocerebrosidase-p2 (AID 348; in the data active = potency below about 10 µM; note: potency is the fitted concentration of half-maximal effect); conditions: purified GBA, blue fluorogenic substrate, 40 min
Chain of Lysosomal acid glucosylceramidase (Homo sapiens) (P04062 whole entry, looked up): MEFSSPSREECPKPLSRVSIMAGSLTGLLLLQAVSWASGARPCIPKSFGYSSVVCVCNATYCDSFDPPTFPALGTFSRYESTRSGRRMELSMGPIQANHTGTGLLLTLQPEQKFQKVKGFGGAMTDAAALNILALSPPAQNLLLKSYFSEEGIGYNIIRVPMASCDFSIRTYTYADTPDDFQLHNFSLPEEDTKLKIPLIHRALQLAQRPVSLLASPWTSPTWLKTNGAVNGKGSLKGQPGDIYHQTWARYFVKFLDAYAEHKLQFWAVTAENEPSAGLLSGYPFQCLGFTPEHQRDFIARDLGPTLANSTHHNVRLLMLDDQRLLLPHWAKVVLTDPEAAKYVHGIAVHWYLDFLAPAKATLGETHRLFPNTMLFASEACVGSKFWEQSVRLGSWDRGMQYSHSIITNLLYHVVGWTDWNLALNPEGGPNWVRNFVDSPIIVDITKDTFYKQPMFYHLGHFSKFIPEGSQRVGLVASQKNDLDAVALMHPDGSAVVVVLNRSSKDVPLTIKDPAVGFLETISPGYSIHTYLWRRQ
In short: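 Compounds titrated from 0.6 nM upwards against 0.2 nM enzyme in pH 5.9 citric acid/KH2PO4, taurocholate, tween-20; blue fluorogenic substrate 80 uM, 40 min room temperature, stopped and read Ex 365/Em 440 for AC50.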

[2] = AP1 Signaling Pathway (AID 357); conditions: ME-180 AP-1-bla reporter, EGF-induced, beta-lactamase ratio, 5 h; at 7.69 µM (top of the series) unless noted;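 note: ME-180 reporter cells stimulated with EGF at its EC50 level; % is set by controls: 0 for no effect and ±100 for the full control effect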
In short: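 Cells are seeded overnight, exposed to compound titrations and an EC50 level of EGF for 5 hours at 37 °C, then loaded with CCF4 dye for 2.5 hours. Beta-lactamase activity under the AP-1 element is read as a blue/green ratio.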

[3] = molecular target: Cytochrome P450 1A2 (Homo sapiens) (UniProt P05177); assay: p450-cyp1a2 (AID 410; calls by dose curve; note: potency is the fitted concentration of half-maximal effect;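 for activity change, negative = inhibition: -100% = full effect of reference inhibitor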); conditions: recombinant CYP1A2, luciferin-ME demethylation, luminescence; series mostly up to 11.4 µM
Chain of Cytochrome P450 1A2 (Homo sapiens) (P05177 whole entry, looked up): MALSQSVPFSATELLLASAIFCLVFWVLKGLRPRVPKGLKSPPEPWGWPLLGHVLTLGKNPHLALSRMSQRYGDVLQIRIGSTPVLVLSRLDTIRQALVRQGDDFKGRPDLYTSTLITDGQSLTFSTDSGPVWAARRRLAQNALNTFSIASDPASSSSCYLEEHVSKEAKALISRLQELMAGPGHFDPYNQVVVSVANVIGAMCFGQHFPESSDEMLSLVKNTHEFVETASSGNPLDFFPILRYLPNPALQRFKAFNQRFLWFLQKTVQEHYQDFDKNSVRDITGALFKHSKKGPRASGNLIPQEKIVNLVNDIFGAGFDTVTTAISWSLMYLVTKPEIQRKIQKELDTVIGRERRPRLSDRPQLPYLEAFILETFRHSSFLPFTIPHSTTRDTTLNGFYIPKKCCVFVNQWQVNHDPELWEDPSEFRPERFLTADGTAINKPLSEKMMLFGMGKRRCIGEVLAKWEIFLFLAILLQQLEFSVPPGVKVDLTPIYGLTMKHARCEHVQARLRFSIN
In short: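 Luminescent readout of luciferin formed from Luciferin-ME by human CYP1A2; data normalized against complete inhibition by 57 uM furafylline. Enzyme 20nM, substrate 100uM at Km, 100mM KPO4 buffer, 60 min reaction at room temperature.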

[4] = Stat Signaling Pathway (AID 446); conditions: ME-180 SIE beta-lactamase reporter, IL-6 stimulated, 5 h; at 7.69 µM (top of the series) unless noted;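 note: ME-180 cervical cancer cells given 40 pM IL-6 alongside compound; SIE-controlled beta-lactamase reporter measured as 460/530 nm FRET emission ratio; % is set by controls: 0 for no effect and ±100 for the full control effect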
In short: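 Screening format detects activators and inhibitors alike: ME-180 SIE-bla cells stimulated at 40 pM IL-6 for 5 hrs with compound, then dual-emission beta-lactamase read at 405 nm excitation.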

[5] = molecular target: Glucocorticoid receptor (Homo sapiens) (UniProt P04150); assay: GR-GFP Redistribution (AID 450;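 active = compounds whose dose series gives a full or clear partial fitted curve of increased nuclear translocation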; note: potency is the fitted concentration of half-maximal effect); conditions: U2OS GR-GFP nuclear translocation, laser cytometry, 2 h
Chain of Glucocorticoid receptor (Homo sapiens) (P04150 whole entry, looked up, the tested form may be a part): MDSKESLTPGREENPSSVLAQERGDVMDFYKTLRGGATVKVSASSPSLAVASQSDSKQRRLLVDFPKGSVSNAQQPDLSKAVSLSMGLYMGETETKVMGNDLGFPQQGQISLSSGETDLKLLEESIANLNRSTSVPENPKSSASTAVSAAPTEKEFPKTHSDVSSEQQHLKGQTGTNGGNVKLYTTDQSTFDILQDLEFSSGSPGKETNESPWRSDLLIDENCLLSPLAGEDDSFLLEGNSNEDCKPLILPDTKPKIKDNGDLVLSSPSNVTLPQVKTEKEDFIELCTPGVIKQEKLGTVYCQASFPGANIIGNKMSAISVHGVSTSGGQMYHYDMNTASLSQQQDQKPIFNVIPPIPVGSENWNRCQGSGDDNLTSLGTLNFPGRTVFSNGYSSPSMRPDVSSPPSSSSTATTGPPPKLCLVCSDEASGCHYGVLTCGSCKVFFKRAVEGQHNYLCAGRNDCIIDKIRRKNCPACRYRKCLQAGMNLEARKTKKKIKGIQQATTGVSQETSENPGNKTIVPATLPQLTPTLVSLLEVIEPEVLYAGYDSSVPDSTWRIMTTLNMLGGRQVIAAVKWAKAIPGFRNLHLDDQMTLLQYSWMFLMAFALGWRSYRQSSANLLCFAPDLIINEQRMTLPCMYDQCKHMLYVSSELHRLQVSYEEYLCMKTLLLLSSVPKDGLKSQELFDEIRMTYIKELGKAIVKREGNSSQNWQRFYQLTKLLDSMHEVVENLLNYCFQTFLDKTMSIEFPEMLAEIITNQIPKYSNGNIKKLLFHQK

[6] = molecular target: Glucocorticoid receptor (Homo sapiens) (UniProt P04150); assay: GR-EFC Redistribution (AID 451; calls by dose curve; note: potency is the fitted concentration of half-maximal effect); conditions: CHO-K1 GR-EFC translocation, beta-gal luminescence, 2 h
In short: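 CHO-K1 cells expressing nuclear EA and GR-ED fragments of b-gal; compounds titrated up to 46 uM final, 2 h at 37 C. GR nuclear translocation read as complemented b-gal luminescence after 1 h RT detection.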

[7] = molecular target: Mitogen-activated protein kinase 10 (Mus musculus) (UniProt Q61831); assay: JNK3 AlphaScreen Assay (AID 530); conditions: JNK3 lysate, c-Jun phosphorylation; series mostly up to 57.1 µM;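 note: kinase came from lysate of stimulated human HepG2 cells; signal reports phosphorylation of biotinylated GST-cJun 1-79 at Ser73 with 10 µM ATP; % is set by controls: 0 for no effect and ±100 for the full control effect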
In short: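 Pre-activated (IL-1β/TNFα) JNK3 in HepG2 lysates phosphorylates biotin-GST-cJun(1-79), 10 uM ATP; anti-phospho-cJun(Ser73) AlphaScreen read at room temperature, pH 7.6 Tris buffer. Compounds pre-incubated 15 min as titrations.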

[8] = molecular target: 3',5'-cyclic-AMP phosphodiesterase 4B (Homo sapiens) (UniProt Q07343); assay: qHTS Assay for Inhibitors of PDE-IV (AID 607; active = well fitted activation curve with a large enough effect in the main read-out, with a control signal flat, not every such curve was filed as active; note: % of control where 0% means no effect); conditions: HEK293 ACTOne CNG channel cells, membrane potential fluorescence; series mostly up to 22.9 µM
Chain of 3',5'-cyclic-AMP phosphodiesterase 4B (Homo sapiens) (Q07343 whole entry, looked up): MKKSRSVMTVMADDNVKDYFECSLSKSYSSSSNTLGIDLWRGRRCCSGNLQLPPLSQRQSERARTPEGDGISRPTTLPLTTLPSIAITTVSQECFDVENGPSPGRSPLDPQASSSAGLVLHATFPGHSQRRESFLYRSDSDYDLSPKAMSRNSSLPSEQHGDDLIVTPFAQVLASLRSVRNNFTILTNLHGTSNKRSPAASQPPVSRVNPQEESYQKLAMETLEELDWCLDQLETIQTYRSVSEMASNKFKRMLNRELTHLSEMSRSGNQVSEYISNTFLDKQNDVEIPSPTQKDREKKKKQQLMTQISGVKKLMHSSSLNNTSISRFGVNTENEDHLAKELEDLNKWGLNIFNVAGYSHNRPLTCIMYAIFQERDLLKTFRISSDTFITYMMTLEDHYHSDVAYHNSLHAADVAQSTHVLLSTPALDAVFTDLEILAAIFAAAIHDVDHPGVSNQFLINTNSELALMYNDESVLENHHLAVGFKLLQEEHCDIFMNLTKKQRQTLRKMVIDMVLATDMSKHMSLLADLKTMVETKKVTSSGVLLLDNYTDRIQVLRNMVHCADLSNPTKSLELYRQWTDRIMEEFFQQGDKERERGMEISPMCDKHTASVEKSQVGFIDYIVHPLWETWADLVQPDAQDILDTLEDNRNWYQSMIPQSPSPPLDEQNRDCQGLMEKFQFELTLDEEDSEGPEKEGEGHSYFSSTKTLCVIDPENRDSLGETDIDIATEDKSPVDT
In short: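 The readout is membrane depolarisation from a cAMP-sensing CNG channel, detected with a potential dye at ex 535/em 590. Cells were HEK293-derived (endogenous PDE-IV) at 1000 cells/well, titrated up to 22.9 uM final.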

[9] = NFAT Signaling Pathway (AID 444); conditions: Jurkat NFAT-bla M1, carbachol, beta-lactamase ratio, 5 h; at 7.69 µM (top of the series) unless noted;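 note: carbachol stimulus at about its EC50 of 1 µM final; % is set by controls: 0 for no effect and ±100 for the full control effect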
In short: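 Jurkat cells with NFAT-driven β-lactamase reporter and co-expressed M1 receptor, stimulated with carbachol (final 1 uM, ~EC50), compound titration, 5 h at 37 °C. CCF4 loaded 1 h at RT; 460/530 nm ratio gave %activity and AC50.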

[10] = molecular target: Cytochrome P450 2D6 (Homo sapiens) (UniProt P10635); assay: qHTS Assay for Inhibitors and Substrates of Cytochrome P450 2D6 (AID 891; active = well fitted curve in the direction sought with a large enough effect; an effect the other way counts as inactive or inconclusive; note: potency is the fitted concentration of half-maximal effect; nearly all actives have a fitted effect of over 60% in size); conditions: recombinant CYP2D6, luciferin-ME EGE luminescence; series mostly up to 11.4 µM
Chain of Cytochrome P450 2D6 (Homo sapiens) (P10635 whole entry, looked up): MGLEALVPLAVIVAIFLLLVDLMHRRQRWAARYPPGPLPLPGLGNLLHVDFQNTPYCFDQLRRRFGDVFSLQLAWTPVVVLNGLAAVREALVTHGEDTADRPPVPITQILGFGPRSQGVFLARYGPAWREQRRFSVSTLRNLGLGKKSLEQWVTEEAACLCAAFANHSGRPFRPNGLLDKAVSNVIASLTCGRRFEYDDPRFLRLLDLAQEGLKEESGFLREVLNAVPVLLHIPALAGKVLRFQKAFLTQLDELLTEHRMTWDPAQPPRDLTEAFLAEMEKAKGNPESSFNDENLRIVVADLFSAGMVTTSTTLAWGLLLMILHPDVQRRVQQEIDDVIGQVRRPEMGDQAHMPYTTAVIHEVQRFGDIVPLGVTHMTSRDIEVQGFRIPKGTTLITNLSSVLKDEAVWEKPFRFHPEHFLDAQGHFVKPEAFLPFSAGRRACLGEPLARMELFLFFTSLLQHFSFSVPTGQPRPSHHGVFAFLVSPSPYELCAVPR
In short: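 Human CYP2D6 (5 nM) with 30 uM Luciferin-ME EGE (at Km) in 100 mM KPO4, compound preincubated 10 min, then NADPH regeneration system for 60 min at room temperature. Luciferin read by luminescence; normalized to 1.43 uM quinidine.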

[11] = molecular target: Cytochrome P450 2C19 (Homo sapiens) (UniProt P33261); assay: qHTS Assay for Inhibitors and Substrates of Cytochrome P450 2C19 (AID 899; active = well fitted curve in the direction sought with a large enough effect; an effect the other way counts as inactive or inconclusive; note: % is set by controls: 0 for no effect and ±100 for the full control effect; nearly all actives have a fitted effect of over 60% in size); conditions: recombinant CYP2C19, luciferin-H EGE luminescence; series mostly up to 11.4 µM
Chain of Cytochrome P450 2C19 (Homo sapiens) (P33261 whole entry, looked up): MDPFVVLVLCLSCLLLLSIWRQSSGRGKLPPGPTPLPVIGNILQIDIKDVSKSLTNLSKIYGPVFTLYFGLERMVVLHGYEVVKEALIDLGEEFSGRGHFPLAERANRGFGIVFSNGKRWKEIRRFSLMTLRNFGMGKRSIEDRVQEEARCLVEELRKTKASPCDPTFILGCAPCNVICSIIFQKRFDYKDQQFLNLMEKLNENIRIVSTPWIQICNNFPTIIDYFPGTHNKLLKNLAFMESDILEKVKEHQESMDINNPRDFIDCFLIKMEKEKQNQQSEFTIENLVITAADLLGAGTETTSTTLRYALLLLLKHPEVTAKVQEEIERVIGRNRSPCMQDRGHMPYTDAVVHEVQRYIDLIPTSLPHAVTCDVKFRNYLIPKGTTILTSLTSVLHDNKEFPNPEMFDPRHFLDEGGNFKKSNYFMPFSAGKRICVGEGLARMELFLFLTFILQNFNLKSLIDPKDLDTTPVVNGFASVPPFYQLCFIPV
In short: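 Signal comes from luciferase acting on luciferin released by CYP2C19-mediated hydroxylation of Luciferin-H EGE, 10uM (KM). Assay mix: 5nM enzyme, 50mM KPO4; 60 min at 37C with NADPH regeneration. Data normalized against 57uM ketoconazole.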

[12] = molecular target: Cytochrome P450 3A4 (Homo sapiens) (UniProt P08684); assay: qHTS Assay for Activators of Cytochrome P450 3A4 (AID 885; active = well fitted curve in the direction sought with a large enough effect; an effect the other way counts as inactive or inconclusive; note: nearly all actives have a fitted effect of over 65% in size); conditions: recombinant CYP3A4, Luciferin-PPXE luminescence, 60 min; series mostly up to 57.1 µM
Chain of Cytochrome P450 3A4 (Homo sapiens) (P08684 whole entry, looked up): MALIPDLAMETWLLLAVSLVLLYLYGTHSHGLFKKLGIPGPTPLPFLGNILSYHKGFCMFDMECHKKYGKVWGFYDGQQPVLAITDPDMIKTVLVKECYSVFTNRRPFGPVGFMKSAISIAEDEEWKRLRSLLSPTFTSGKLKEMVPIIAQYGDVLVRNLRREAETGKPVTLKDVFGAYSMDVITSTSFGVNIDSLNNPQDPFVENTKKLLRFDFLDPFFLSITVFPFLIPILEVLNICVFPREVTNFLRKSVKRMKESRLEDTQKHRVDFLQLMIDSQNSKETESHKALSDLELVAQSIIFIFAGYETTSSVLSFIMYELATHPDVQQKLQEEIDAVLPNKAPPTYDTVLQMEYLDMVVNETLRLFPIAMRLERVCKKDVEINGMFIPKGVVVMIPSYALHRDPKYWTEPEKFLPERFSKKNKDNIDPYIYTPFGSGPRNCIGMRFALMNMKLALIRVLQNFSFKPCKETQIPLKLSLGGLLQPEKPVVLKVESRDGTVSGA
In short: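 Steps: enzyme/substrate mix dispensed; compound added, 10 min RT; NADPH regeneration solution added, 60 min RT; luciferin detection buffer stops reaction; 20 min later luminescence measured.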

[13] = qHTS Assay for Identification of Small Molecule Agonists for Hypoxia Response Element Signaling Pathway (AID 914; active = well fitted activation curve with a large enough effect in the signal ratio, with a control signal flat, not every such curve was filed as active; the % refers to the signal ratio; note: % of control where 0% means no effect); conditions: ME-180 (cervical carcinoma) HRE-bla reporter, beta-lactamase ratio, CoCl2, 17 h; active compounds read high
In short: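 Reporter activity (beta-lactamase, CCF4 460nm/530nm ratio) in HRE-bla ME-180 cells is recorded after 17 h compound exposure with EC50 CoCl2 at 37 degrees Celsius. AC50 values come from titration data.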

CC1(C)CCC(C)(C)c2c1ccc(O)c2Cc1c(O)ccc2c1C(C)(C)CCC2(C)C
inactive: Potency [1] > 11.4 µM | activity change, negative = inhibition [2] -8.54% | activity, negative = inhibition [4] 0.741% | Potency [5] > 46 µM | Potency [6] > 9.22 µM | activity change, negative = inhibition [7] -1.06% [at 11.4 µM] | outcome [8]
active: Potency [3] 5.01 µM

CC(=O)O/C(=C1/C[C@H]2[C@@H]3CC=C4C[C@@H](OC(C)=O)CC[C@]4(C)[C@@H]3CC[C@]2(C)C1=O)C(F)(F)F
active: Potency [3] 5.01 µM
inactive: Potency [1] > 11.4 µM | activity change, negative = inhibition [2] -23.8% | activity, negative = inhibition [4] -16.9% | Potency [5] > 46 µM | Potency [6] > 9.22 µM | activity change, negative = inhibition [7] -0.565% [at 11.4 µM] | outcome [8]

O=C(O)C(C(=O)O)P(=S)(S)c1ccccc1 (stereo not drawn)
inactive: Potency [1] > 11.4 µM | activity change, negative = inhibition [2] 3.83% | Potency [3] | activity change, negative = inhibition [9] 11.1% | activity, negative = inhibition [4] 2.85% | Potency [5] > 46 µM | outcome [8]

CC1(C)N=C(N)N=C(N)N1c1cccc(C(=O)Nc2ccc(S(=O)(=O)F)cc2)c1
inactive: Potency [1] > 11.4 µM | activity change, negative = inhibition [2] -0.165% | Potency [3] | activity, negative = inhibition [4] 9.13% | Potency [5] > 46 µM | outcome [8]
active: Potency [10] 2 µM

COc1cc2c3cc1Oc1c(O)c(OC)cc4c1[C@@H](Cc1ccc(cc1)Oc1cc(ccc1O)C[C@H]3N(C)CC2)N(C)CC4
inactive: Potency [1] > 11.4 µM | activity change, negative = inhibition [2] 5.28% | Potency [3] | activity change, negative = inhibition [9] -11.5% | Potency [5] > 46 µM | Potency [6] > 9.22 µM | activity change, negative = inhibition [7] 4.78% [at 11.4 µM] | outcome [8]

c1cc(C2N3CCCN2CC3)ccn1 (stereo not drawn)
inactive: Potency [1] > 11.4 µM | activity change, negative = inhibition [2] 2.62% | activity, negative = inhibition [4] 3.03% | Potency [5] > 46 µM | Potency [6] > 9.22 µM | activity change, negative = inhibition [7] 2.87% [at 11.4 µM] | outcome [8] | Potency [11]
active: Potency [3] 1.26 µM

COc1ccccc1CN1CCCC2(CCN(C(=O)Oc3ccccc3)CC2)C1
active: Potency [10] 3.98 µM
inactive: Potency [1] > 11.4 µM | activity change, negative = inhibition [2] 3.33% | Potency [3] | activity, negative = inhibition [4] 1.52% | Potency [7] | outcome [8] | Potency [12]

COc1cc2c(cc1OC)[C@@]13CCN4C=C5CCO[C@H]6CC(=O)N2[C@@H]1[C@@H]6[C@H]5C[C@H]43
inactive: Potency [1] > 11.4 µM | activity change, negative = inhibition [2] 4.45% | activity change, negative = inhibition [9] 16.4% | activity, negative = inhibition [4] 2.38% | activity change, negative = inhibition [7] 3.62% [at 11.4 µM] | outcome [8] | activation [13] -4.7%
active: Potency [3] 5.01 µM

CN1CCN(c2ccc([N+](=O)[O-])c3[nH]o[n+](=O)c23)CC1
inactive: Potency [1] > 11.4 µM | activity change, negative = inhibition [2] -7.81% | activity, negative = inhibition [4] 11.3% | Potency [5] > 46 µM | activity change, negative = inhibition [7] -3.28% [at 11.4 µM]
active: Potency [3] 0.398 µM

c1ccc2c([C@@H]3CCN(CCN4CCOCC4)C3)c[nH]c2c1
inactive: Potency [1] > 11.4 µM | activity change, negative = inhibition [2] -11.8% | Potency [3] | activity, negative = inhibition [4] 0.702% | Potency [5] > 46 µM | Potency [6] > 9.22 µM | activity change, negative = inhibition [7] 3.19% [at 11.4 µM] | outcome [8]

CC[C@H]1CN2CCc3cc(OC)c(OC)cc3[C@H]2C[C@@H]1C[C@H]1NCCc2c1[nH]c1ccc(O)cc21
active: activity change, negative = inhibition [2] -118% | activity change, negative = inhibition [9] -128%
inactive: Potency [1] > 11.4 µM | Potency [3] | Potency [5] > 46 µM | Potency [6] > 9.22 µM | activity change, negative = inhibition [7] -2.73% [at 11.4 µM] | outcome [8]

C[As+](C)(c1ccc(Br)c([N+](=O)[O-])c1)c1ccc(Br)c([N+](=O)[O-])c1.O=[N+]([O-])O
inactive: Potency [1] > 11.4 µM | activity change, negative = inhibition [2] 10.5% | Potency [3] | activity change, negative = inhibition [9] -2.2% | Potency [5] > 46 µM | Potency [6] > 9.22 µM | activity change, negative = inhibition [7] -0.633% [at 11.4 µM] | outcome [8]
